Source: the supplement of paper PMC11732987, “Enantioselective OTUD7B fragment discovery through chemoproteomics screening and high-throughput optimisation” (Communications Chemistry, 2025)

Experiments:
Test in all cases: log2 ratio of Biotin-Ahx-Ub-VS probe labelling (fragment/DMSO); higher = less target engagement (more negative = stronger competition), active = hit call of the paper (q ≤ 0.05, log2 ratio ≤ -1)
Details in all cases: compound concentration: 200 uM; treatment time: 3 h
[1] = biological target: T1, USP19 (UniProt O94966)
T1 sequence (whole entry): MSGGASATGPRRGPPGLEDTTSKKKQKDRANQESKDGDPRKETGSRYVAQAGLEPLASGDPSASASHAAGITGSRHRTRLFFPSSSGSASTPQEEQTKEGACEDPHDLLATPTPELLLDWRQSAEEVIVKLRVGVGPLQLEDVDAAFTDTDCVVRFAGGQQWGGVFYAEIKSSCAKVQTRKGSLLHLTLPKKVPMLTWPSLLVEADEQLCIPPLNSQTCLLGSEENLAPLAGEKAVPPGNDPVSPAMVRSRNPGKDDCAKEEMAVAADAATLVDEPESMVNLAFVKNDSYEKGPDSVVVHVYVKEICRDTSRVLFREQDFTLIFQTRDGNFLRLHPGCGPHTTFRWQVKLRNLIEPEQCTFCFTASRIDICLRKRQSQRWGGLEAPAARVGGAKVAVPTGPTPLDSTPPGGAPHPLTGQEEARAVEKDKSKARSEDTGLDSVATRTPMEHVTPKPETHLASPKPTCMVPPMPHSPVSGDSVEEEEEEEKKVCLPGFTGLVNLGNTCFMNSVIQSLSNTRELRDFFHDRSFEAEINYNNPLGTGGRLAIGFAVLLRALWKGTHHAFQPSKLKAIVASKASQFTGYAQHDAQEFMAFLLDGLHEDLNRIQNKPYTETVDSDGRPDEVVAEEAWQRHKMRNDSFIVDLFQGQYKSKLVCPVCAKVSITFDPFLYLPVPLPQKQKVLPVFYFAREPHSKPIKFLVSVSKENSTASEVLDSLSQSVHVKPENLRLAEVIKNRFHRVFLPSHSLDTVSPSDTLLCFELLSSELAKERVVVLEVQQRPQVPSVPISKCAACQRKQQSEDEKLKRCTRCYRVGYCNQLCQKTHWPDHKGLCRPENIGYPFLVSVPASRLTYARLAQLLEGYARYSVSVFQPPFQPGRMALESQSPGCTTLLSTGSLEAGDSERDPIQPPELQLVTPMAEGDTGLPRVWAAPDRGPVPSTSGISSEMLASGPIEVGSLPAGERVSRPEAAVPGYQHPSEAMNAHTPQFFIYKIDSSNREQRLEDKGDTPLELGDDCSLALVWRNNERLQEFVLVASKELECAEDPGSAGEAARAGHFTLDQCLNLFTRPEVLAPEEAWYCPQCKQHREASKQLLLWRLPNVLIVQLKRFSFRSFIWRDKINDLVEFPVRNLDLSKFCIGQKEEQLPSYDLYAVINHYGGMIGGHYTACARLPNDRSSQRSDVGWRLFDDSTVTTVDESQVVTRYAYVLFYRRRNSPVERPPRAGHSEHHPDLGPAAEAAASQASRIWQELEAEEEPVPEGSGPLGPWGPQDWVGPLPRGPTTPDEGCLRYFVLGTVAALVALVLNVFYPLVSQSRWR
In short: (§1)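 Average log2 ratios of fragment over vehicle were obtained by unpaired t-test from global-median-normalised Spectronaut label-free quantities. Proteins with ≥2 unique peptides were included. HEK293T lysate (495 µg per sample) was treated in triplicate with fragment at 200 µM or vehicle for 3 h, then with Biotin-Ahx-Ub-VS at 0.5 µM final for 1 h, and labelled DUBs were NeutrAvidin-enriched and run by diaPASEF LC-MS/MS.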

[2] = biological target: USP24 (UniProt Q9UPU5)
In short: as §1

[3] = biological target: T2, USP25 (UniProt Q9UHP3)
T2 sequence (whole entry): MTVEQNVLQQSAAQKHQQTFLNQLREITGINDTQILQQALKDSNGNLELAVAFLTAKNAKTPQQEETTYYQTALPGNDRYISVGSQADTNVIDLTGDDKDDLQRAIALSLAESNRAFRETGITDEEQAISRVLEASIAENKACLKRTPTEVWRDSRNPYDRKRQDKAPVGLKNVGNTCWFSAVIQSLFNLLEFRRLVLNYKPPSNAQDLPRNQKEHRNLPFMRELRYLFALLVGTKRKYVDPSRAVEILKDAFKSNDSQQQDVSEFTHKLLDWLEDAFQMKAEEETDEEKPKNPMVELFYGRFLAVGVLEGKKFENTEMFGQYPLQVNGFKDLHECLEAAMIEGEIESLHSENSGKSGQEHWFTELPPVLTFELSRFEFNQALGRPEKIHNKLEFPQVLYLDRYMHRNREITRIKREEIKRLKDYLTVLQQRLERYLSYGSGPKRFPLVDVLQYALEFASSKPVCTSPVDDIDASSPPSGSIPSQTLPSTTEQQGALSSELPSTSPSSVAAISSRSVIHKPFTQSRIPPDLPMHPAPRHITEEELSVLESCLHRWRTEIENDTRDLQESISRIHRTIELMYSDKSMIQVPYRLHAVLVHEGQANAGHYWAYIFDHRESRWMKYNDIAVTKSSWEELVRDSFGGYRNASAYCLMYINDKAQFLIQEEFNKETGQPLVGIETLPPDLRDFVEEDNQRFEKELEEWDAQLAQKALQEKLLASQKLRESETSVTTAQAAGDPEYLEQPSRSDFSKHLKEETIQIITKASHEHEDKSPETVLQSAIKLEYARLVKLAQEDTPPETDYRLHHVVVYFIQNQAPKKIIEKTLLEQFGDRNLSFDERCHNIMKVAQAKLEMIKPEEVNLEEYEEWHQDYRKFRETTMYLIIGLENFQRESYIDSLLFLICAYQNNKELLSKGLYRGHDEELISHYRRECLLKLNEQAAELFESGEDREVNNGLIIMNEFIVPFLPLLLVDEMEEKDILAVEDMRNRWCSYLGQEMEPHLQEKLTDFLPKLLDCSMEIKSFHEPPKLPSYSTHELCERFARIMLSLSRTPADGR
In short: as §1

[4] = biological target: T3, USP28 (UniProt Q96RU2)
T3 sequence (whole entry): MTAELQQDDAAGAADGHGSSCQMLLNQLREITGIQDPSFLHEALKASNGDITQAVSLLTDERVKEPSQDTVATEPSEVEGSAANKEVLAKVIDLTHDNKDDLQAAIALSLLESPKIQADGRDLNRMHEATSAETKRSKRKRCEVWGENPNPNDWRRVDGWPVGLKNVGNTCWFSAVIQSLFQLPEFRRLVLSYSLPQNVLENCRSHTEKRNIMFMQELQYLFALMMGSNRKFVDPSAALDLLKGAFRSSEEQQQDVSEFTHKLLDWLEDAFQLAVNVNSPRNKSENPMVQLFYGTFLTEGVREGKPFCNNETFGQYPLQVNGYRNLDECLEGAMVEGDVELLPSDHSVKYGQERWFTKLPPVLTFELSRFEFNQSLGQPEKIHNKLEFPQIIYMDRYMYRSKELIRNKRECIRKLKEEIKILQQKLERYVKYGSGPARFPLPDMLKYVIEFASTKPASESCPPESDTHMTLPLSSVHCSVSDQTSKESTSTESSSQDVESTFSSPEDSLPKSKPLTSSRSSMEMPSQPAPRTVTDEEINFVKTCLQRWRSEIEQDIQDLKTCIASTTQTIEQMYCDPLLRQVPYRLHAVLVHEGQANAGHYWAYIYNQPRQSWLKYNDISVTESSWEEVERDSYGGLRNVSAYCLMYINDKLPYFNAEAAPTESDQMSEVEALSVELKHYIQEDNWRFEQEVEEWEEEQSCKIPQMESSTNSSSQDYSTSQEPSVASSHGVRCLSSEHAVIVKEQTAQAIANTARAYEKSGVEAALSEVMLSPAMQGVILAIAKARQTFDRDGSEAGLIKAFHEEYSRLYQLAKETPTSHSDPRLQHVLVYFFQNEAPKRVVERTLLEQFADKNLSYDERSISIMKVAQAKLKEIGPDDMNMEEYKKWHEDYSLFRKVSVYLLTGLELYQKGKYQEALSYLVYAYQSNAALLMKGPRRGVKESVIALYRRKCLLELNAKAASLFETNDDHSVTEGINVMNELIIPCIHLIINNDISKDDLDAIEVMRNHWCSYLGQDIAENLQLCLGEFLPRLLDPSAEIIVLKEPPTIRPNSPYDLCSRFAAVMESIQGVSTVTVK
In short: as §1

Measured: log2 ratio of Biotin-Ahx-Ub-VS probe labelling

USP24, sequence (Q9UPU5 whole entry): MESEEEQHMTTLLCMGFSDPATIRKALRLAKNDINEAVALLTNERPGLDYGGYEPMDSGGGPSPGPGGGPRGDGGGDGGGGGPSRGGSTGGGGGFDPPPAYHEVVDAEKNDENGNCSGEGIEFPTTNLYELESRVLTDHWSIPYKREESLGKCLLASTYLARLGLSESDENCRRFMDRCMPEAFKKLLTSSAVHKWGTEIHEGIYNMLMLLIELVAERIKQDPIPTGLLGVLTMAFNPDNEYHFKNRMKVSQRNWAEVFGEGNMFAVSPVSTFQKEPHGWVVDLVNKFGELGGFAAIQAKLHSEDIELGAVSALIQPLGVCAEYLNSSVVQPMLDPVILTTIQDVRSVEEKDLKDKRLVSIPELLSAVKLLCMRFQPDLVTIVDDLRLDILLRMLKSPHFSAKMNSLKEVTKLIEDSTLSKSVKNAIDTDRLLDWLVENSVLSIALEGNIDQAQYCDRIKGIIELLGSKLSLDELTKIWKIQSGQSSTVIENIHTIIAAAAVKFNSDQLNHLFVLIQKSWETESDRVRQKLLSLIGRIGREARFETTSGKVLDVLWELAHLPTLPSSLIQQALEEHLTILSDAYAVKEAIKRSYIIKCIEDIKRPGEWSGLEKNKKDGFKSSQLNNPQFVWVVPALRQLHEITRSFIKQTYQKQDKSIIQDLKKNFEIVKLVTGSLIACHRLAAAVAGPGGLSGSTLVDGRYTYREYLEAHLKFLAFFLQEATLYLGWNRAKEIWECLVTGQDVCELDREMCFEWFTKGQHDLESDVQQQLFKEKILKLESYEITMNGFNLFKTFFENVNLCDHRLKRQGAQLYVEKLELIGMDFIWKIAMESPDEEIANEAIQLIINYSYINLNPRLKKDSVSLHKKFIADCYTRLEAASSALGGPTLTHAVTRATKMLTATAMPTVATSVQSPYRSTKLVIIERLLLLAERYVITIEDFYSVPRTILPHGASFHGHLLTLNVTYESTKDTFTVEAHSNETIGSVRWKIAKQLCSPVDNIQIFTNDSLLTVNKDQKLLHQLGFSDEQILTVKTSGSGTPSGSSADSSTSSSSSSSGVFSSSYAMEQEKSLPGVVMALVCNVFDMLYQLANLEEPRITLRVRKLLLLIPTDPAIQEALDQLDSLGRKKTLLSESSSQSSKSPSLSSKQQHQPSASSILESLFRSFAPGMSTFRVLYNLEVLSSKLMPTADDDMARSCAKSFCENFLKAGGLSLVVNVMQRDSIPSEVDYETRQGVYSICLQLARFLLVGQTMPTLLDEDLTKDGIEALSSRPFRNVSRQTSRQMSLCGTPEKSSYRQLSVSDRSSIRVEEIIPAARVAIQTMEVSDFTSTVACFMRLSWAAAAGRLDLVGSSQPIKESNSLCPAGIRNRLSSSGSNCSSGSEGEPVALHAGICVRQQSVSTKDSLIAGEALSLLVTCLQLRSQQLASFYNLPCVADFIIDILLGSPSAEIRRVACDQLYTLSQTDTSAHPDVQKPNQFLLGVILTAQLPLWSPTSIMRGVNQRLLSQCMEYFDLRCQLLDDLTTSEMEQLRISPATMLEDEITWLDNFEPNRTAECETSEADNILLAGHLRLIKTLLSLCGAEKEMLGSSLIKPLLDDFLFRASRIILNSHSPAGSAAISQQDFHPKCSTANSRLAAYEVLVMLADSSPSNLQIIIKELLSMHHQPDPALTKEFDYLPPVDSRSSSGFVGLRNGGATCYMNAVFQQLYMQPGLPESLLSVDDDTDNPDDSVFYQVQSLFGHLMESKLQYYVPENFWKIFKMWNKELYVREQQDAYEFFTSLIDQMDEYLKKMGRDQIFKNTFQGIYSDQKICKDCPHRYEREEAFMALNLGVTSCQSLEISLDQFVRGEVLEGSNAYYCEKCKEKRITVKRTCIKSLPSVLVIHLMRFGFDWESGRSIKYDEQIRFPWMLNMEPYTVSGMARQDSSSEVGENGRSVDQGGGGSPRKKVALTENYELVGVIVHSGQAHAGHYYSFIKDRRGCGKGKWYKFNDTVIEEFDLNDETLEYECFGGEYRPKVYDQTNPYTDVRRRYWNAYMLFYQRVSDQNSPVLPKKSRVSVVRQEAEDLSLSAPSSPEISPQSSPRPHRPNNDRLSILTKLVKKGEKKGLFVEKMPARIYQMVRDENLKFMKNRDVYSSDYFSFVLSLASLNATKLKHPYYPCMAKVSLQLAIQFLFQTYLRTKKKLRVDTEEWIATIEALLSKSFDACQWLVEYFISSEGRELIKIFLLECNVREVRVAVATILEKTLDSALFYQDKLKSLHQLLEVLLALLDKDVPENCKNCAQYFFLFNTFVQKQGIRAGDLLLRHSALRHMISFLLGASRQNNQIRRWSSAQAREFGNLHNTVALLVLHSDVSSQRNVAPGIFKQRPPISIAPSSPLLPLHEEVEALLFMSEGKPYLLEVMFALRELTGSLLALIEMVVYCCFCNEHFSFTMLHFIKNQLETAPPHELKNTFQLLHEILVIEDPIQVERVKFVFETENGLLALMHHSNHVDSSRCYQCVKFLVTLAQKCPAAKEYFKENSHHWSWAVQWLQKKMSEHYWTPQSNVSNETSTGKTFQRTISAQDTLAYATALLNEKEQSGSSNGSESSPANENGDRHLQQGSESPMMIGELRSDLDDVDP

Cl.O=C(CCl)NCc1ccnc(Oc2ccccc2F)c1
inactive: [1] -0.111 | [2] -0.349 | [3] -0.678 | [4] -0.558
